Experimental data reported in PubChem BioAssay (NCI).
About 79,000 compounds went through this panel and 15% of them were active in at least one assay; those are over-represented in the sample as a whole. Active and inactive are the calls of the source. No stated cut-off is given here; in the data, active means growth inhibition above about 70%; inactive means the rest.

Experiment: NCI Yeast Anticancer Drug Screen. Data for the sgs1 strain (AID 173);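 further: 0% = growth of vehicle-only control cultures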
Conditions: S. cerevisiae sgs1 mutant, stronger effect = higher value
Experimental: Growth inhibition of yeast strains with defined genetic alterations is measured as a screen for potential anti-cancer activity. Selected strains with alterations in DNA damage repair or cell cycle control were exposed to compounds and growth inhibition was measured relative to vehicle treated controls. The strain used in this assay is sgs1

Measured: growth inhibition

S=C(N/N=C(/c1ccccc1)c1ccccn1)N1CCCCCC1
inactive: at 1.2 µM 4% | at 3.7 µM 10% | at 11.0 µM 11% | at 33.0 µM 10% | at 100.0 µM 7%

CC(=O)Oc1cc(-c2cc(OC(C)=O)c(OC(C)=O)c3ccccc23)c2ccccc2c1OC(C)=O
inactive: at 1.2 µM 7% | at 3.7 µM 10% | at 11.0 µM 11% | at 33.0 µM 16%
active: at 100.0 µM 82%

CC[C@@]1(O)C(=O)OCc2c1cc1n(c2=O)Cc2cc3c(CN(C)C)c(O)ccc3nc2-1
inactive: at 1.2 µM -3% | at 3.7 µM 0% | at 11.0 µM 0% | at 33.0 µM 6% | at 100.0 µM 5%

CC(C(=O)N1C(=O)N(C(=O)[C@H](C)C(O)c2ccccc2)[C@H](c2ccccc2)[C@H]1c1ccccc1)[C@@H](O)c1ccccc1 (stereo not given in full)
active: at 100.0 µM 70%
inactive: at 1.2 µM -2% | at 3.7 µM 2% | at 11.0 µM 30% | at 33.0 µM 65%

CCCCCCc1cc(C(=O)OC/C(C)=N/NC(N)=O)c2ccccc2n1
inactive: at 1.2 µM -4% | at 3.7 µM -4% | at 11.0 µM -6% | at 33.0 µM -5% | at 100.0 µM -4%

c1ccc(-c2nc3cccnc3s2)cc1
inactive: at 1.2 µM -2% | at 3.7 µM -3% | at 11.0 µM -2% | at 33.0 µM -3% | at 100.0 µM -9%

C[C@@H]1C[C@H]2[C@@H]3CCC4=CC(=O)C=C[C@]4(C)[C@@]3(Cl)[C@@H](Cl)C[C@]2(C)[C@@]1(O)C(=O)COP(=O)(O)O
inactive: at 1.2 µM 0% | at 3.7 µM -3% | at 11.0 µM -2% | at 33.0 µM -1% | at 100.0 µM -1%

COc1ccc(N=C2C(=O)Nc3ccc(Br)cc32)cc1
inactive: at 1.2 µM 1% | at 3.7 µM -10% | at 11.0 µM -5% | at 33.0 µM -16% | at 100.0 µM -11%
